Bioassay records (PubChem)
LYPLA1 counter – blocks human lysophospholipase 1, a PME1 counter-screen. 0.16% of 320,000 active. inhibition, % at 5.9 µM. AID 2174. recombinant LYPLA1, FP-Rh probe fluorescence polarization;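 active = inhibition above the mean of all tested compounds plus 3 SD, set per campaign, cut at about 14% in these data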;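 note: inhibitors block serine hydrolase probe labeling of LYPLA1 so polarization falls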
Target sequence (O75608 whole entry, looked up): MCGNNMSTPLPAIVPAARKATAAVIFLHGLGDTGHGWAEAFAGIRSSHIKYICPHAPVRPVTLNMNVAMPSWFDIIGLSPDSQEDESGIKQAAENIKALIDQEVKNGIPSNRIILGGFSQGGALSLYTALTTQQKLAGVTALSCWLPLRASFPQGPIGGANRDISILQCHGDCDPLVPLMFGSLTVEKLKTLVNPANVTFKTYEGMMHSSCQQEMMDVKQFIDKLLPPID
ZTA DNA inh – counter-screen for EBNA-1 inhibitors: inhibitors of Epstein-Barr virus ZTA; ZTA-DNA binding, fluorescence polarization; inhibition, % at 11 µM; 0.15% of 320,000 active; in the data active = inhibition above about 33%
GSTO1 counter – counter-screen for RBBP9 inhibitors: inhibitors of human GSTO1; P78417; recombinant GSTO1, activity-based probe fluorescence polarization; inhibition, % at 5.96 µM; 1.1% of 300,000 active; AID 1974;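 active = inhibition above the campaign mean inhibition plus 3 SD, cut at about 35% in these data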
PAD4 FP inh – PAD4 (human) enzyme inhibition; Q9UM07; recombinant PAD4, RCA probe fluorescence polarization; inhibition, % at 6.36 µM; 0.41% of 330,000 active; AID 485272;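 active = percent inhibition above a cutoff equal to the mean of all tested compounds plus 3 SD, cut at about 15% in these data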
EBNA-1 inh – blocks EBNA-1 binding to DNA; 0.34% of 300,000 active; EBNA-1 DNA binding, fluorescence polarization; inhibition, % at 14.8 µM; in the data active = inhibition above about 28%
LYPLA2 inh – LYPLA2 (human) inhibition in PME1 counter-screen. recombinant LYPLA2, FP-Rh probe fluorescence polarization. 0.38% of 320,000 active. inhibition, % at 5.9 µM. AID 2177;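 active = inhibition above the screen-wide mean plus 3 SD, limit set per campaign, cut at about 26% in these data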
Target sequence (O95372 whole entry, looked up): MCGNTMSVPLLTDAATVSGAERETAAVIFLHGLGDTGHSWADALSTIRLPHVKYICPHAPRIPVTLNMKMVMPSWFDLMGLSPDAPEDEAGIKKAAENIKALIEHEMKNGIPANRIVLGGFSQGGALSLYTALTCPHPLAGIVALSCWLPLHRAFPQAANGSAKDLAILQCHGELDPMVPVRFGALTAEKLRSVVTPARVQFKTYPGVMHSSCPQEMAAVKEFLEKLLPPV
LYPLA2 conf – counter-screen for PME1 inhibitors: confirmation of human LYPLA2 inhibitors | shares compounds with LYPLA2 inh | recombinant LYPLA2, FP-Rh probe fluorescence polarization | inhibition, % at 5.9 µM | 72% of 1,100 active;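 active = mean inhibition across replicates above the hit cutoff set in the primary screen, cut at about 26% in these data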;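 note: blocked labeling of the enzyme by serine hydrolase FP-Rh probe lowers polarization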
LYPLA2 gel ABPP – inhibitors of human LYPLA2; shares compounds with LYPLA2 inh; rhLYPLA2 in mouse brain proteome, gel ABPP FP-Rh; inhibition, % at 20 µM; 30% of 150 active; AID 652029;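 active = inhibition of LYPLA2 enzyme probe labeling above about 50%, limit read from the data; inactive = inhibition below that limit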;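 note: loss of FP-Rh probe labeling of the LYPLA2 gel band measured as band density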
A number is an active result; i = inactive; nt = no result given. The list is not random: actives were taken first. Their share in the collection is about 1.7%.

SMILES	LYPLA1 counter	ZTA DNA inh	GSTO1 counter	PAD4 FP inh	EBNA-1 inh	LYPLA2 inh	LYPLA2 conf	others
O=C(O)c1cccc(NC(=S)NC(=O)c2cccc(OCc3ccccc3)c2)c1	i	i	i	i	i	31	29
CCn1cc(CCC(=O)O)c(C)n1	i	i	i	i	i	i	nt
CCN1C(=O)CC(C(=O)Nc2ccc(F)cc2)SC1=Nc1cccc(OC)c1 (stereo not drawn)	i	i	i	i	i	29	i
O=C(OCCOc1cccc(Cl)c1)c1cc(S(=O)(=O)N2CCCCC2)ccc1N1CCOCC1	i	i	i	i	i	53	58
COc1ccc(NS(=O)(=O)c2cccc(C(=O)OCC(=O)c3c(N)n(C)c(=O)n(C)c3=O)c2)cc1	nt	nt	nt	i	nt	nt	nt
Cc1ccc(-c2nn(-c3ccccc3)cc2/C=C/C(=O)Nc2nccs2)cc1	i	i	i	i	i	i	nt
NC(=O)c1ccc(N=Cc2ccc([N+](=O)[O-])s2)cc1	i	i	i	i	i	i	nt
Cc1onc(-c2ccccc2)c1C(=O)OCc1nnc(-c2ccc([N+](=O)[O-])cc2)o1	i	i	nt	i	nt	28	28
COc1ccc2c(c1)O[C@H](c1ccc3c(c1)OCO3)[C@@H](O)C2=O	i	i	i	i	i	64	58	LYPLA2 gel ABPP=i
CC(C)(C)NC(=O)NC(=O)CN1CCN(S(=O)(=O)c2ccc3c(c2)OCCO3)CC1	i	i	i	i	i	i	nt
Cc1cccc(NC(=O)Cn2nnc3sc4c(c3c2=O)CC(C)(C)OC4)c1	i	i	i	i	i	39	48
CCOC(=O)Cc1csc(SCC(=O)NC2CCC(C)CC2)n1 (stereo not drawn)	i	i	i	i	i	i	nt
CC(=O)Nc1ccc(C(=O)OCC(=O)N(c2ccccc2)C2CCS(=O)(=O)C2)cc1 (stereo not drawn)	i	i	nt	i	nt	i	nt
O=[N+]([O-])c1cc(Cl)ccc1Oc1ccc(-c2nnco2)cc1	i	i	i	i	i	27	28
O=C(/C=C/c1ccc([N+](=O)[O-])cc1)N1CCN(Cc2ccccc2)CC1	i	i	i	i	i	32	39
Cc1cc2ncn(/N=C/c3ccc([N+](=O)[O-])s3)c2cc1C	i	i	i	i	i	i	nt
NC(=O)c1ccc(Oc2ccc3c(c2)CCC3)c([N+](=O)[O-])c1	i	i	i	i	i	30	29
CC(C)CCN1C(=O)c2ccc(C(=O)OCC(=O)N(CC(C)C)C3CCS(=O)(=O)C3)cc2C1=O (stereo not drawn)	nt	nt	nt	i	nt	nt	nt
Cn1c(=O)c2c(ncn2CC(=O)N2CCN(c3ccc([N+](=O)[O-])cc3)CC2)n(C)c1=O	i	i	i	i	i	40	43
COC(=O)[C@@]12CCCN1[C@H](c1ccc(-c3ccc(OC)cc3)cc1)[C@@H]1C(=O)N(C)C(=O)[C@@H]12	i	i	i	i	i	i	nt
Cc1ccc(NC(=O)c2cccc(Oc3ccc([N+](=O)[O-])cc3)c2)c(C(=O)O)c1	i	i	i	i	i	26	38
Cc1ccc(C(=O)NCc2ccc(Cl)cc2)cc1S(=O)(=O)N1CCCCC1	i	i	nt	i	nt	i	nt
CC(C)NC(=O)NC(=O)COC(=O)c1cc(S(=O)(=O)N2CCCCC2)ccc1N1CCOCC1	i	i	i	i	i	27	i
Cc1ccc(NC(=O)CCC(=O)OCC(=O)c2ccc(Oc3ccc([N+](=O)[O-])cc3)cc2)c(C)c1	i	i	i	i	i	29	26
Cc1nnsc1C(=O)Nc1ccc(S(=O)(=O)N2CCC(C)CC2)cc1	i	i	i	i	i	i	nt
SMILES	LYPLA1 counter	ZTA DNA inh	GSTO1 counter	PAD4 FP inh	EBNA-1 inh	LYPLA2 inh	LYPLA2 conf	others
COc1cccc(NC(=O)CN2C(=O)CSc3ccc(S(=O)(=O)N4CCCCC4)cc32)c1	i	i	i	i	i	40	38
CC(=O)c1c(C)[nH]c(C(=O)COC(=O)CN(C)S(=O)(=O)c2ccc(Cl)cc2)c1C	i	i	i	i	i	35	i
Cc1ccc(-c2csc(NC(=O)C3=NN(C4CCS(=O)(=O)C4)C(=O)CC3)n2)cc1 (stereo not drawn)	i	i	i	i	i	i	nt
CN(CCOc1ccccc1)C(=O)C1CCC(=O)N(CCN2CCOCC2)C1 (stereo not drawn)	i	i	i	i	i	i	nt
CCNS(=O)(=O)c1ccc(C(=O)OCc2cc(=O)oc3cc(OC)ccc23)cc1	i	i	i	i	i	i	nt
CN(C)C=Nc1nonc1-c1ccccc1	i	i	i	i	i	i	nt
CCOc1cccc(CNCCO)c1OCc1ccc(Cl)cc1Cl	i	i	i	i	i	i	nt
O=C(NCc1ccc(Cl)cc1)NCC(F)(F)F	i	i	i	i	i	33	i
COc1ccc(N(CC(=O)NCc2ccc(F)cc2)C(=O)Cn2nnc(-c3ccc(C)o3)n2)cc1OC	i	i	i	i	i	i	nt
Oc1ccccc1-c1nc2c3ccccc3c3ccccc3c2[nH]1	i	i	i	i	i	36	i
CCn1c(=O)cc(OCC(=O)N2CCN(c3cccc(C(F)(F)F)c3)CC2)c2ccccc21	i	i	i	i	i	51	47
Cc1cc(C)c(C#N)c(SCc2ccccc2[N+](=O)[O-])n1	i	i	i	i	i	i	nt
O=C(CCNC(=O)c1ccc([N+](=O)[O-])cc1)Nc1cccc(S(=O)(=O)N2CCCCCC2)c1	i	i	nt	i	nt	i	nt
Cc1[nH]c(C)c(S(=O)(=O)NCc2ccc(N(C)C)cc2)c1C(=O)N1CCCC1	i	i	i	i	i	i	nt
N#Cc1c(N)nc2c3c(sc(=N)c2c1N)NC(=O)CC3c1ccccc1 (stereo not drawn)	i	i	i	i	i	i	nt
CCOC(=O)c1ccc(NC(=O)N2CCN(c3ccccc3OC)CC2)cc1	i	i	i	i	i	i	nt
O=C(c1ccc(Cl)c(S(=O)(=O)N2CCCC2)c1)N1CCOCC1	i	i	i	i	i	i	nt
Cc1ccc(C(=O)O)cc1NC(=S)NC(=O)c1ccc(COc2ccccc2)cc1	i	i	i	i	i	46	51	LYPLA2 gel ABPP=i
Cc1c(NC(=O)/C=C/c2cn(-c3ccccc3)nc2-c2ccc(F)cc2)c(=O)n(-c2ccccc2)n1C	i	i	i	i	i	31	30
O=C(CCS(=O)(=O)c1ccc(Cl)cc1)Nc1nnc(-c2ccco2)o1	i	i	i	i	i	i	nt
OCC[C@@H]1C[C@H](O)[C@@H](O)[C@@]2(OCCCc3ccccc32)O1	i	i	i	i	i	i	nt
CC(=O)N1C(=O)C2(C(C#N)=C(N)Oc3c2c(C)nn3-c2ccccc2)c2ccccc21 (stereo not drawn)	i	i	i	i	i	i	nt
